Measurements reported in PubChem BioAssay (NCATS).
Records with an inconclusive call do not appear. Calls of active or inactive are those of the source. Calls come from the whole dose curve; as a rule, active = well fitted curve in the direction sought with a large enough effect; inconclusive = small, poorly fitted or top-dose-only effect, or another doubt; inactive = no such curve, though single readings can be large; an effect the other way counts as inactive or inconclusive.

Experiments:
[1] = MultiTox-Fluor Cytotoxicity Assay - LYMP1-003 - Live Cells (AID 962); settings: LYMP1-003 lymphoblastoid cells, MultiTox-Fluor live-cell protease fluorescence; series mostly up to 92.2 µM;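 note: cells exposed to compound for 16 hours at 37 °C; cytotoxic hits lower the live-cell protease signal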
Outline: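 qHTS, 1536-well; 2500 cells/well LYMP1-003; 5 hr 37 C settle; cpd 16 hr 37 C; MultiTox-Fluor reagent 60 min RT; live-cell protease fluor. 405/510; Hill-fit AC50; tetraoctylammonium bromide pos. ctrl.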

[2] = Cell Viability - LYMP1-003 - Assay at 24 hr (AID 963); settings: LYMP1-003 lymphoblastoid cell viability; series mostly up to 92.2 µM
Outline: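 Cells seeded at 2500/well, 5 hr at 37 C; compounds added; 24 hr at 37 C; CellTiter-Glo added, 30 min room temperature; luminescence read. Decrease in ATP taken as cytotoxicity, AC50 from Hill modelling.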

[3] = Cell Viability - LYMP1-003 - Assay at 40 hr (AID 964); settings: LYMP1-003 lymphoblastoid viability; series mostly up to 92.2 µM; note: nearly all actives have a fitted effect of over 60% in size
Outline: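 Cells were seeded at 2500 per well and incubated 5 hr at 37 C. Compounds were added across a concentration series and left 40 hr at 37 C. CellTiter-Glo was added for 30 min at room temperature before luminescence reading.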

[4] = Cell Viability - LYMP2-003 (AID 965); settings: LYMP2-003 lymphoblastoid cell viability; series mostly up to 92.2 µM;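 note: cells exposed to compounds for 24 h before reading; nearly all actives have a fitted effect of over 50% in size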
Outline: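 Human lymphoblastoid LYMP2-003 cells, 2500/well, exposed to compounds for 24 h at 37 C in complete medium. Viability read as intracellular ATP by CellTiter-Glo luminescence; AC50 from Hill-equation fits of qHTS concentration-response data.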

[5] = Cell Viability - LYMP2-004 (AID 966); settings: LYMP2-004 lymphoblastoid cell viability, qHTS; series mostly up to 92.2 µM; note: nearly all actives have a fitted effect of over 65% in size
Outline: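 Cells seeded 2500/well, rested 5 hr at 37 C, dosed across a concentration series, incubated 24 hr at 37 C, then CellTiter-Glo added for 30 min at room temperature and luminescence read. Hill fitting gave AC50.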

[6] = Cell Viability - LYMP2-009 (AID 968); settings: LYMP2-009 lymphoblastoid cell viability; series mostly up to 92.2 µM; note: nearly all actives have a fitted effect of over 55% in size
[7] = Cell Viability - LYMP2-011 (AID 969); settings: LYMP2-011 lymphoblastoid cells viability; series mostly up to 92.2 µM; note: nearly all actives have a fitted effect of over 60% in size
Outline: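 2500 cells/well, 5 hr 37 C; compound added, 24 hr 37 C; CellTiter-Glo 30 min RT; luminescence. qHTS concentration-response, Hill-equation AC50. Tetraoctylammonium bromide positive control.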

[8] = Cell Viability - LYMP2-013 (AID 970); settings: LYMP2-013 lymphoblastoid cells viability; series mostly up to 92.2 µM; note: nearly all actives have a fitted effect of over 55% in size
Outline: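 qHTS; 2500 lymphoblastoid cells/well; 5 hr 37 C settle; cpd 24 hr 37 C; CellTiter-Glo, 30 min RT; luminescence. AC50 = Hill fit.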

[9] = Cell Viability - LYMP2-015 (AID 971); settings: LYMP2-015 lymphoblastoid cell viability; series mostly up to 92.2 µM; note: nearly all actives have a fitted effect of over 55% in size
Outline: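 Luminescent ATP read-out (CellTiter-Glo) served as the viability measure after lymphoblastoid cells were exposed to compounds for 24 hours at 37 C. Concentration-response data were fitted with the Hill equation to give AC50.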

[10] = Cell Viability - LYMP2-005 (AID 967); settings: LYMP2-005 lymphoblastoid cell viability; series mostly up to 92.2 µM
Outline: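 Human lymphoblastoid LYMP2-005 cells, 2,500 per well in complete medium, rested 5 h at 37C then compound-treated 24 h at 37C. Intracellular ATP read by CellTiter-Glo luminescence after 30 min at room temperature; AC50 from Hill-equation fits of concentration-response data.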

Measured: outcome

NC(=O)c1ccccc1
not listed: [10]
inactive: all other assays above

CC(=O)C(C)=O
inactive: all assays above
